Compound activity deposited in PubChem by National Center for Advancing Translational Sciences (NCATS).
USP2a block: USP2a (human) protease inhibition; hit rate 0.01% among 330,000; USP2 core, Ub-CHOP2 coupled fluorogenic reporter, 485/531; AID 463254; Potency, µM (series often up to 38.3 µM), usual class: inhibitors
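Deubiquitinase activity read as fluorescence (485/531 nm) after Ub-CHOP2 cleavage activates the enterokinase reporter on its substrate; USP2 core 10nM, Ub-CHOP2 and substrate 25nM each, 30min compound preincubation then 60min RT; data normalized to NEM, curves fitted.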
Eya2 phos inh: Eya2 (human) phosphatase inhibition | recombinant Eya2, OMFP fluorescence dephosphorylation (OMFP is methylfluorescein phosphate) | hit rate 0.006% among 330,000 | Potency, µM (series often up to 76.9 µM), usual class: inhibitors
Target sequence (O00167 whole entry, looked up): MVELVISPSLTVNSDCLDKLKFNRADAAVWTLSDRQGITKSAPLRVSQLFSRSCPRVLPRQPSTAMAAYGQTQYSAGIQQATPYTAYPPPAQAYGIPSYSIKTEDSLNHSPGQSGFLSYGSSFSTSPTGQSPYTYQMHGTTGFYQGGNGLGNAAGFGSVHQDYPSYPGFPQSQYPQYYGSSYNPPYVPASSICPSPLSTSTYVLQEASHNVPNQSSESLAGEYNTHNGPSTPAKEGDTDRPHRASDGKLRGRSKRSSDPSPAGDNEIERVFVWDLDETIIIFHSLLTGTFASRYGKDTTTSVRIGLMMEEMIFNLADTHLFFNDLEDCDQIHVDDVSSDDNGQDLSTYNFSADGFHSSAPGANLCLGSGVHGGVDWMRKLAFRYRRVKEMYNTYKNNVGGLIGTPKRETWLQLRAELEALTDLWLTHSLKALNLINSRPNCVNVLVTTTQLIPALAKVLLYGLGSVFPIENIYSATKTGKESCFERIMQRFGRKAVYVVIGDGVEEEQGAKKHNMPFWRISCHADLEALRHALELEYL
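Eya2 (0.2 uM) preincubated 10 min at ambient with compound, then OMFP substrate added at 50 uM; 10 min reaction in 50 mM HEPES pH 7.5, 50 mM NaCl, 5 uM MgCl2, 0.05% BSA, 1 mM DTT. Fluorescence read at Ex 485/Em 525 nm.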
GALK inhibitor: galactokinase (human) inhibition | P51570 | Purified GALK, Kinase-Glo residual ATP luminescence | hit rate 0.007% among 270,000 | Potency, µM (highest dose often 57.5 µM), actives largely listed as inhibitors
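Luminescence from leftover ATP (Ultra-Glo luciferase/luciferin) served as read-out after a 1 h room-temperature reaction of 5 nM GALK with 35 uM ATP and 100 uM galactose.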
ClpP mod: qHTS Assay for Activators of ClpP; ATP-dependent Clp protease proteolytic subunit (Bacillus subtilis (strain 168)), P80244; purified B. subtilis ClpP, FRET peptide cleavage, 20 min; Potency, µM (series often up to 57.5 µM); hit rate 1.9% among 340,000; AID 651965, 2013; active means well fitted falling curve with a large enough effect; inconclusive means small, poorly fitted or top-dose-only effect; inactive means no such curve, though single readings can be large or run the other way; further: the source files actives as falling curves though it sought activators and does not explain the sign; nearly all actives have a fitted effect of over 65% in size
Target sequence (P80244 whole entry, looked up): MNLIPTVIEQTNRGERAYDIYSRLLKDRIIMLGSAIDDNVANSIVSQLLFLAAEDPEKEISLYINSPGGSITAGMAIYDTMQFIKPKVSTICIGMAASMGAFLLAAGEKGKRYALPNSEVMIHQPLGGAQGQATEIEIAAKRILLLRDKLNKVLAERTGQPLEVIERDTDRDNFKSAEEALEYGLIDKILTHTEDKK
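FRET quenching reversal measured ClpP activation: 10 microg/mL B. subtilis ClpP at pH 8 with the FRET-FV decapeptide, read at 430 nm after 320 nm excitation. The 20-min minus 0-min signal was scaled between DMSO/no-enzyme wells and ADEP (5.8 microM final).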
Large screens that a line does not name were inactive; ! = not active in a repeat. This is one part of a sample in which hits are shown more often than they occur. Unless noted, the call rests on the fitted dose curve; in most records, active means well fitted inhibition curve with a large enough effect; inconclusive means small, poorly fitted or top-dose-only effect, or effect the other way; inactive means flat fitted curve, though single readings scatter.

c1cc2ccc3ccc(-n4cnnn4)c4ccc(c1)c2c34	ClpP mod 28µM
O=C(CCSCc1ccccc1)Nc1ccc2c(c1)OCCO2	none
CCOc1ccc2[nH]c(C)c(CN3CCN(CC)CC3)c(=O)c2c1	ClpP mod 15.8µM
O=C(CSc1ccccc1)NC(=O)NCc1ccccc1	none
Fc1ccc(CNc2nc(-c3ccc(Cl)cc3)cc(C(F)(F)F)n2)cc1	none (no result: USP2a block, Eya2 phos inh, GALK inhibitor)
Cc1cccc(Oc2ncnc3onc(C)c23)c1C	none
O=C(Cc1ccccc1)Nc1nnc(-c2cccc([N+](=O)[O-])c2)s1	ClpP mod 32µM
COc1ccc2[nH]c(C(=O)O)c(CCNC(C)=O)c2c1	ClpP mod 8.9µM
COc1ccc(OC)c(C2Nc3c(C)cc(C)cc3-c3cc(C)nn32)c1 (stereo not given)	none (no result: USP2a block, Eya2 phos inh, GALK inhibitor)
COc1ccc(/C=N/Nc2nnc(-c3ccccc3)c(=O)[nH]2)cc1	ClpP mod 25.1µM
O=S(=O)(c1ccc(Cl)cc1)N1CCN(C2CCN(Cc3ccccc3)CC2)CC1	none
CC(C)CC(=O)N1CCC(O)(CS(=O)(=O)Cc2ccccc2Cl)CC1	none
CCCS(=O)(=O)N1CCN(Cc2ccc3c(c2)c2ccccc2n3CC)CC1	ClpP mod inconclusive
CCO/C=N/c1c(C#N)c2c(c(=S)n1C)COC(C)(C)C2	ClpP mod 3.5µM
O=C(CCS(=O)(=O)c1cccc2nonc12)Nc1cccc2c1CCCC2	none
COC(=O)c1ccc(C)c(N(CCO)CCO)c1	none
CN(CCOc1ccccc1)C(=O)C1CCN(C(=O)c2ccc(F)cc2)CC1	ClpP mod 22µM
CCCOc1ccccc1N/C(=N\S(=O)(=O)c1ccc(C)cc1)Nc1nc(C)cc(C)n1	none (no result: USP2a block, Eya2 phos inh, GALK inhibitor)
Cc1c(C)c2ccc(O[C@@H]3O[C@H](CO)[C@@H](O)[C@H](O)[C@H]3O)c(C)c2oc1=O	Eya2 phos inh inconclusive
COc1cc(Cc2cc(N)nc(N)n2)cc(OC)c1OC	none (no result: ClpP mod)
COc1ccc(/C(C)=N/NC(=O)c2ccc(CSc3cccc4cccnc34)cc2)cc1OC	ClpP mod 22µM
CCc1ccc(OCC(=O)Nc2ccc(CN3CCCCC3)cc2)cc1	none (no result: GALK inhibitor, ClpP mod)
CCN(Cc1ccccc1)C(=O)CN1C(=O)CSc2ccc(S(=O)(=O)N(CC)CC)cc21	none (no result: USP2a block, Eya2 phos inh, GALK inhibitor)
CC1=C(C(=O)N2CCOCC2)C(c2ccccc2F)C2=C(CCCC2=O)N1 (stereo not given)	ClpP mod 25µM
Fc1ccc(-c2cc(C(F)(F)F)nc(NCc3ccccc3)n2)cc1	ClpP mod 22µM (no result: USP2a block, Eya2 phos inh, GALK inhibitor)
Cc1cc(=O)n2c3ccccc3n(CC(O)CN3CCN(Cc4ccccc4)CC3)c2c1C#N (stereo not given)	none
CCOc1ccc(-c2nnc(-c3ccco3)o2)cc1OCC	ClpP mod 22µM
COc1cccc2c1cc1c(=O)n(CC(=O)N3CCN(c4ccc(F)cc4)CC3)nc(C)n12	ClpP mod 20µM (no result: USP2a block, Eya2 phos inh, GALK inhibitor)
Cc1ccc(C)c(N/C(N)=N/c2nc(C)cc(C)n2)c1	ClpP mod 31.6µM
CCOc1cc(S(=O)(=O)NCc2ccccc2)c(OCC)cc1-n1cnnn1	ClpP mod 31.6µM (no result: USP2a block, Eya2 phos inh, GALK inhibitor)
CCC(C)NC(=O)c1cc2cc3ccc(OC)cc3nc2o1 (stereo not given)	Eya2 phos inh inconclusive
Cc1nnc(SC/C=C/c2ccccc2)n(N)c1=O	none
COc1ccc2nc(NC(C)=O)sc2c1	none
CC(NC(=O)COc1cccc(Br)c1)C(=O)O (stereo not given)	ClpP mod 28µM
c1cncc(-c2nc(N3CCCCCC3)c3ccccc3n2)c1	none
O=C(NC1CCCC1)C(C1CC1)n1c(C2CCCC2)nc2ccccc21 (stereo not given)	none (no result: USP2a block, Eya2 phos inh, GALK inhibitor)
CCN(CC)c1ccc2cc(-c3nc(-c4cc(OC)c(OC)c(OC)c4)no3)c(=O)oc2c1	none (no result: USP2a block, Eya2 phos inh, GALK inhibitor)
CCN(CC)C(=O)Cn1cc(C(=O)C(=O)NCC2COc3ccccc3O2)c2ccccc21 (stereo not given)	ClpP mod 20µM
CCOc1cc2[nH]c(=S)n(CCCCC(=O)NCc3ccco3)c(=O)c2cc1OCC	none
CCCn1c(N)c(N(CCOC)C(=O)c2ccc(-c3ccccc3)cc2)c(=O)[nH]c1=O	Eya2 phos inh inconclusive (no result: GALK inhibitor)
Cc1ccc(SCC(=O)NC(=O)NCc2ccccc2)c(C)c1	ClpP mod 35µM
COc1ccccc1CNC(=O)CS(=O)Cc1nc(-c2ccc(OC)c(OC)c2)oc1C (stereo not given)	ClpP mod 32µM!
CC(C)CCN1C(=O)CSCC1(C)C(=O)NC(C)C (stereo not given)	none (no result: USP2a block, Eya2 phos inh, GALK inhibitor)
COc1ccc(OC)c(NC(=O)c2cnc(Nc3ccccc3OC)c3ccccc23)c1	ClpP mod 35.5µM (no result: GALK inhibitor)
CC1(C)CC(=O)c2cc(C(=O)NCc3ccco3)c(=O)n(-c3ccccc3)c2C1	ClpP mod 28.2µM
Cc1cc(C)c(C(N)=O)c(SCC(=O)c2ccc(Cl)cc2)n1	none
Cc1cc(CN2CCCCC2)oc1C(=O)O	none
COc1ccc(C(=O)Nc2ccc3nc(N4CCN(C)CC4)cc(C)c3c2)c(OC)c1	none
COc1ccc(-c2nc(CSCC(=O)NCCc3ccc(C)cc3)c(C)o2)cc1OC	ClpP mod 32µM (no result: USP2a block, Eya2 phos inh, GALK inhibitor)
COc1ccc(OC)c(/C=N\NC(=O)c2ccc(-c3ccccc3)cc2)c1	ClpP mod 28.2µM
Cc1ccc(C(C)(C)C)cc1S(=O)(=O)NC(=O)c1ccccc1	Eya2 phos inh inconclusive (no result: ClpP mod)
COc1ccc(NC(=O)Cc2ccc(Cl)cc2)cc1S(=O)(=O)N1CCCCC1	none (no result: GALK inhibitor)
O=C1CC(c2ccco2)CC2=C1C(c1ccccc1)n1nc(C(F)(F)F)nc1N2 (stereo not given)	ClpP mod 25µM
Cc1sc(NC(=S)NC(=O)CCc2ccccc2)c(C(N)=O)c1C	ClpP mod 28µM
CC1CCN(c2ccc(C(=O)O)cc2NS(=O)(=O)c2ccc(Br)cc2)CC1	ClpP mod 20µM (no result: GALK inhibitor)
COc1ccc(C2C3=C(CC(c4ccco4)CC3=O)Nc3ccccc3N2C(C)=O)cc1 (stereo not given)	none
COc1ccc(OC)c(N=c2oc3cc(O)ccc3cc2C(N)=O)c1	ClpP mod 28µM
CC(C)[C@H](NS(=O)(=O)c1ccccc1F)C(=O)NC1CCCCC1	none (no result: GALK inhibitor)
Fc1ccc(-c2cc(-c3cccs3)cc(-c3ccccc3)n2)cc1	ClpP mod 28µM
O=C(O)c1ccccc1NC(=O)N1CCOCC1	none (no result: ClpP mod)
Nc1nnc(-c2ccccc2)s1	none
C/C(=N\O)c1ccc2c3c([nH]c2c1)CCCC3	ClpP mod 16µM
Fc1ccc(-c2nc(-c3cccs3)no2)cc1	none
Cc1ccc(-c2nnc(Nc3ccc(O)cc3)c3ccccc23)cc1S(=O)(=O)N1CCOCC1	none (no result: USP2a block, Eya2 phos inh, GALK inhibitor)
C=CCn1c(CCn2c3ccccc3c3ccccc32)n[nH]c1=S	none
CCOc1ccccc1C(=O)NC1CC2CCCC(C1)N2C1CC1 (stereo not given)	USP2a block 10µM
Fc1cccc(Oc2nc3ccccc3n3cccc23)c1	ClpP mod 22.4µM
